Screening data from PubChem.
Only a selection was taken, and hits are over-represented in it overall.
TDP-43 rescue – qHTS of TDP-43 Inhibitors: NCGC Sytravon Library Screen; Potency, µM (titrated, usually from 46.1 µM), hits mostly activators; yeast TDP-43 toxicity rescue, BacTiter-Glo growth, 24 h; hit rate 0.45% among 45,000; active = well fitted activation curve with a large enough effect; also: 0% is about no effect; nearly all actives have a fitted effect of over 55% in size
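TDP-43-expressing yeast, pregrown in raffinose, seeded at OD600 0.02 in galactose medium with compound for 24 hr at 30 deg C. Growth read by BacTiter-Glo luminescence, so rescue of toxicity appears as activation.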
An asterisk follows results filed as active; i = inactive. Potency is read from the fitted curve at half-maximal effect.

SMILES | TDP-43 rescue
Cc1cccc(C(=O)N[C@H](C(=O)OCc2cc(=O)n3c(n2)sc2ccccc23)C(C)C)c1 | i
O=C(O)c1cc(-c2ccc(/C=N/NC(=S)Nc3ccccc3)o2)ccc1Cl | i
Cc1ccc(OC(C)C(=O)Nc2ccc(Cl)cn2)c([N+](=O)[O-])n1 (stereo unspecified) | i
S=c1[nH]nc(-c2ccco2)n1/N=C/c1ccccc1Cl | i
NC(=S)N/N=C/c1cccc(/C=N/NC(N)=S)c1 | i
Clc1ccccc1-c1cnc2sc(NCc3ccc4c(c3)OCO4)nn12 | 5.01µM*
COc1ccc(-c2nc(CNS(=O)(=O)c3ccc(C)cc3)cs2)cc1 | i
O=C(COC(=O)CCSc1ccc(Cl)cc1)Nc1ccc(F)cc1 | 11.2µM*
O=C(COC(=O)CCC(=O)c1ccc(Cl)cc1)NCc1ccc(F)cc1 | i
NC(=O)C1Cc2ccccc2CN1S(=O)(=O)c1cccs1 (stereo unspecified) | i
CS(=O)(=O)Nc1ccc2[nH]c(=O)[nH]c2c1 | i
O=C(CSc1nnc(COc2ccccc2)o1)NC1CC2CCC1C2 (stereo unspecified) | i
Cc1cccc(/C=N/NC(=O)c2cccc(NC(=O)c3ccccc3)c2)n1 | i
C/C(=N/NS(=O)(=O)c1ccc(C)cc1)[C@H]1C[C@@H]1c1ccccc1 | i
CC(OC(=O)c1cnc2ccccc2n1)c1ccccc1Cl (stereo unspecified) | i
Cc1c(Cl)cccc1N(Cc1ccc(C(=O)O)cc1)S(=O)(=O)c1ccccc1 | i
C/C(=C\C(=S)Nc1ccccc1)Nc1ccc2ccccc2c1 | 14.1µM*
COc1ccc(/C=C(\C#N)C(=O)NCc2cccnc2)cc1OC | i
O=C(Nc1ccc(F)cc1)C(Cc1ccccc1)n1cccc1 (stereo unspecified) | 12.6µM*
COc1cccc(N(C(=O)c2ccco2)C(C(=O)NC2CCCC2)c2cccnc2)c1 (stereo unspecified) | i
COc1ccc(NC(=O)CN2CCN(Cc3ccccc3)CC2)cc1 | i
CCOc1ccccc1NC(=O)c1ccc(-n2cncn2)nc1 | i
O=C(COC(=O)/C=C/c1ccccc1Cl)NCC1CCCO1 (stereo unspecified) | i
COc1ccccc1N1CCN(CCCCOc2cccc3ccccc23)CC1 | i
CCOC(=O)c1ccc(N2C(=O)CC(N3CCN(Cc4ccccc4)CC3)C2=O)cc1 (stereo unspecified) | i
SMILES | TDP-43 rescue
CCc1nc2c(OCC3COc4ccccc4O3)cccn2c1N(C)C(=O)c1ccccc1F (stereo unspecified) | i
COc1ccc2c(c1)[nH]c1c(Cl)ncnc12 | 14.1µM*
CC1CN(C(=O)CS(=O)(=O)Cc2ccccc2)CC(C)O1 (stereo unspecified) | i
S=C(NCc1ccco1)N1CCN(Cc2ccc(Cl)cc2Cl)CC1 | i
O=C(Oc1ccnc2cc(Cl)ccc12)N1CCCCCC1 | 3.16µM*
CC(C)c1ccc(/C=C/C(=O)O)cc1 | 6.31µM*
Cc1ccc(C)c(C2C(=O)c3ccccc3C2=O)c1 | i
CCn1cc(C(=O)NCCc2ccccc2)c(=O)c2cc(S(=O)(=O)N(C)C)ccc21 | i
CC1Cc2ccccc2N1C(=O)COC(=O)c1c2c(nc3ccccc13)CCCCC2 (stereo unspecified) | 14.1µM*
CN(C)CC(C)(C)CNC(=S)NCc1ccc2c(c1)OCO2 | i
O=C(O)c1ccccc1OCCOc1ccccc1 | 22.4µM*
Cc1ccc(-c2csc3ncnc(NS(=O)(=O)c4ccc(Cl)cc4)c23)cc1 | i
CCCNC(=O)COC(=O)c1c2c(nc3ccccc13)CCC2 | i
CN1CCN(S(=O)(=O)c2ccc(Sc3nnnn3-c3ccccc3)c([N+](=O)[O-])c2)CC1 | i
O=C(Nc1ccc2ccccc2c1)c1ccccc1O | i
CC(C)(C)NC(=O)CSc1nc(-c2ccccc2)cc(=O)[nH]1 | i
O=C(OC(C(=O)NCc1ccccc1)c1ccccc1F)c1ccco1 (stereo unspecified) | i
CC1CC(OC(=O)c2ccccc2C(=O)c2ccc(Cl)cc2)C(=O)O1 (stereo unspecified) | i
CCc1nc(=O)c(-c2ccccc2)c(C)n1-c1ccccc1 | i
COc1ccc(-c2ccc(=O)n(Cc3cc(=O)n4ccccc4n3)n2)cc1 | i
COc1cccc(N2CCN(C(=O)c3ccc(CS(=O)c4ccc(C)cc4)o3)CC2)c1 (stereo unspecified) | i
O/N=C(/c1ccc(Cl)cc1)C1CC1c1ccccc1 (stereo unspecified) | 11.2µM*
Fc1ccccc1-n1ncc2c1ncn1nc(Cc3ccccc3)nc21 | 11.2µM*
CCCCC(=O)N(C)c1c(C)nc2ccc(C(=O)N3CCN(S(=O)(=O)CC)CC3)cn12 | i
COc1ccccc1-c1nc2cc3ccccc3cc2nc1-c1ccccc1OC | i
SMILES | TDP-43 rescue
CC(C)C(C)NC(=O)CN1C(=O)NC(c2ccccc2)(c2ccccc2)C1=O (stereo unspecified) | i
Cc1ccccc1-c1cnn(-c2cccc([N+](=O)[O-])c2)c1N | 12.6µM*
CC1(C(=O)O)CCCN(C(=O)C2(c3ccc(Cl)cc3)CCCC2)C1 (stereo unspecified) | 14.1µM*
Cc1ccccc1OCC(=O)OCn1nnc2ccccc2c1=O | i
CC(C)[C@H](NC(=O)OCc1ccccc1)C(=O)OCC(=O)NCc1ccco1 | i
Cn1c(=O)c2c(ncn2CCOc2ccc(Br)cc2)n(C)c1=O | 11.2µM*
Cc1ccc(S(=O)(=O)N2CCCC2C(=O)Nc2ccc(Br)cc2)cc1 (stereo unspecified) | 12.6µM*
Cc1cccc(C)c1OCc1nc2c3cnn(-c4ccccc4F)c3ncn2n1 | i
COC(=O)c1cc(Sc2cccc(Cl)c2Cl)ccn1 | 12.6µM*
Cc1cc(NC(=O)c2cccc([N+](=O)[O-])c2)n(-c2ccccc2)n1 | i
Cc1ccc(S(=O)(=O)Nc2nc3ccccc3nc2N2CCOCC2)cc1 | i
O=C(NC(Cc1ccccc1)C(=O)N1CCN(S(=O)(=O)c2ccccc2F)CC1)c1ccccc1 (stereo unspecified) | i
O=C(N/N=C/c1ccccc1O)NC12CC3CC(CC(C3)C1)C2 | i
Cc1cccc(NC(=O)CSc2nnc(NC(=O)C3CC3)s2)c1C | i
CN1CCN(c2ccc([N+](=O)[O-])cc2C(=O)c2ccccc2)CC1 | i
O=C(NC(=S)Nc1cccc2cc(O)ccc12)c1ccccc1Br | 15.8µM*
CCCNS(=O)(=O)c1ccc(CCC(=O)Nc2ccc3c(c2)OCCO3)cc1 | i
Cc1nc(NC(=O)c2ccco2)sc1C(=O)O | i
COc1ccc(Br)cc1C(=O)NC(=S)Nc1ccc2[nH]c(=O)[nH]c2c1 | i
COc1ccc(C(=O)OCC(=O)c2ccc3c(c2)NC(=O)CO3)cc1[N+](=O)[O-] | i
CN(Cc1ccccc1Cl)C(=O)c1cc2ccccc2o1 | i
CN(C)c1ccc(C(=O)c2ccccc2C(=O)O)cc1[N+](=O)[O-] | i
COc1nc(Nc2ccc([N+](=O)[O-])cc2)nc(NC2CCCCC2)n1 | 15.8µM*
CCCn1nc(NC(=O)C2CCCO2)c2cc3ccc(C)cc3nc21 (stereo unspecified) | i
N/C(=N\OC(=O)c1ccc(Cl)cc1[N+](=O)[O-])c1cccnc1 | i
COCCn1c(-c2ccc(Cl)cc2Cl)nc2c(c(=O)c3ccccc3n2C)c1=O | i
CC(NC(=O)c1ccccc1F)c1nnc(SCc2nc3ccccc3c(=O)[nH]2)n1C (stereo unspecified) | i
COc1ccc(C(=O)NC(=S)N2CCCCC2)cc1[N+](=O)[O-] | i
COc1ccccc1-c1c(C)nn2c(C(F)(F)F)cc(-c3ccccc3)nc12 | i
